# 12-LOX inh: blocks human arachidonate 12S-lipoxygenase; P18054; actives 1.1% (n = 580,000); purified 12hLO, xylenol orange hydroperoxide absorbance; AID 1671190; Potency, µM (top dose mostly 108 µM), without a hit: at the top dose activity change, negative = inhibition, usual class: inhibitors; note: potency is the fitted concentration of half-maximal effect
# Target sequence (P18054 whole entry, looked up): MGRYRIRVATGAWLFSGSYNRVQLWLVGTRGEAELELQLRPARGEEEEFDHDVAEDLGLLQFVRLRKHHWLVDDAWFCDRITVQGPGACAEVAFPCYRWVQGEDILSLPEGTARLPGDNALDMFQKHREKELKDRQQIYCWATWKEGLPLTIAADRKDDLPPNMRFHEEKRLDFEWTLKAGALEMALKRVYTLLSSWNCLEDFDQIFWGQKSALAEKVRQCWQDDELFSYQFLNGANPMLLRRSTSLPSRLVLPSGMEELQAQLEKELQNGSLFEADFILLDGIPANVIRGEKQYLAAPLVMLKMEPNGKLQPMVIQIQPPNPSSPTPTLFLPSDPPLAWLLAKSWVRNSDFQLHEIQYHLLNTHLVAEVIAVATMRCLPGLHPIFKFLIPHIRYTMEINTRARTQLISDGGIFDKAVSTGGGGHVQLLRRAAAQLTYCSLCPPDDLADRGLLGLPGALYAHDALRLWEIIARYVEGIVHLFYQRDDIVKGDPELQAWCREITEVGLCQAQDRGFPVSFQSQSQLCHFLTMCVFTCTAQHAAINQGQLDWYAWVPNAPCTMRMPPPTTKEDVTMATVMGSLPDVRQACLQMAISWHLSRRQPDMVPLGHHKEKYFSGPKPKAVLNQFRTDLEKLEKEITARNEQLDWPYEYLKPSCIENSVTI
#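 Hydroperoxide product was detected by ferrous iron/xylenol orange as the 573 to 405 nm absorbance ratio. Arachidonic acid at 40 uM (final) was turned over for 30 min at room temperature by 150 nM human 12hLO, pH 7.0 Hepes buffer, after 15 min compound preincubation.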
# IL1B secr inh: inflammasome signaling inhibition, IL-1 beta readout | AID 743279 | THP-1 LPS/ATP IL-1B secretion, AlphaLISA, 16 h; hits give low values | activity change, % at 57.5 µM | actives 4.7% (n = 360,000); in the data active = activity change below about -50%; inconclusive = mostly about -30% to -49%
#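 Secreted IL-1B measured by AlphaLISA bead assay after 16 h compound exposure of THP-1 cells; compounds (final up to 57.5 uM) added 1 h before LPS (250 ng/mL) and ATP (1.25 mM) stimulation; lower signal means less secretion.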
# DT40 TDP1 no CPT: qHTS for Inhibitors of human tyrosyl-DNA phosphodiesterase 1 (TDP1): qHTS in cells in absence of CPT. actives 15% (n = 420,000). DT40 Tdp1-/- hTDP1 cells, no CPT, ATP luminescence, 48 h. AID 686978, 2013. Potency, µM (series often up to 46.2 µM), for the others: at the top dose activity change, negative = growth inhibition, most hits filed as inhibitors; note: potency is the fitted concentration of half-maximal effect; nearly all actives have a fitted effect of over 55% in size
#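 Cells were dispensed at 400 per well, compounds added by pin tool, plates incubated ≥48 hr at 37 °C, then CellTiter-Glo added for 30 min at room temperature before luminescence reading. Line: DT40 Tdp1-/- complemented with hTDP1; camptothecin omitted.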
# DT40 TDP1 CPT: growth inhibition of DT40 Tdp1-/-;hTDP1 cells with camptothecin (screen for TDP1 inhibitors); AID 686979; Potency, µM (titrated, usually from 46.2 µM), inactives show at the highest dose activity change, negative = growth inhibition, actives largely listed as inhibitors; chicken DT40 Tdp1-/-;hTDP1 cells + 20 nM CPT, ATP luminescence, 48 h; actives 12% (n = 420,000); note: potency is the fitted concentration of half-maximal effect; nearly all actives have a fitted effect of over 55% in size
#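 Cell growth measured by CellTiter-Glo luminescence after a minimum 48 h, 37 C compound exposure with 20 nM CPT in Tdp1-knockout DT40 cells stably expressing hTDP1, seeded 400/well; qHTS titration format.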
# HT1080 IDH1KD tx: toxicity to HT-1080 IDH1 knockdown cells (counter line); actives 2% (n = 360,000); Potency, µM (series often up to 46.1 µM), without a hit: top-dose activity, negative = toxicity, actives largely listed as cytotoxic; HT-1080 IDH1 knockdown viability, ATP luminescence, 48 h;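 note: potency is the fitted concentration of half-maximal effect; 0% = DMSO wells and -100% = cell-free medium wells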
#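 After a 2 h attachment period, IDH1KD HT-1080 cells took pin-transferred compound for 48 h at 37 °C; ATP-based luminescence after 10 min room-temperature reagent incubation reported viability.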
# HT1080-NT tox: kills 2HG-producing HT-1080-NT fibrosarcoma cells. Potency, µM (highest dose often 46.1 µM), for inactives: top-dose activity, negative = less viability, hits mostly cytotoxic. actives 1.6% (n = 360,000). HT-1080-NT fibrosarcoma viability, CellTiter-Glo ATP luminescence, 48 h;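 note: NT is the 2HG producing partner of a matched IDH1 knockdown line; potency is the fitted concentration of half-maximal effect; 0% = DMSO-treated cells and -100% = media-only wells without cells; nearly all actives have a fitted effect of over 55% in size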
#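 Viability by CellTiter-Glo luminescence after 48 h compound exposure at 37C of HT-1080-NT cells (750/well, RPMI, 5% FBS). % activity scaled between DMSO wells and medium-only wells, then curve-fitted and categorized by curve class.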
# * hit, by the source's call; ? = inconclusive; . = no result shown; [ ] = remark or other dose. This excerpt belongs to a sample that is enriched for hits. Unless noted, calls come from the whole dose curve; as a rule, active = well fitted curve in the direction sought with a large enough effect; inconclusive = small, poorly fitted or top-dose-only effect, or another doubt; inactive = no such curve, though single readings can be large; an effect the other way counts as inactive or inconclusive. Unless noted, % is set by controls: 0 for no effect and ±100 for the full control effect.
SMILES,12-LOX inh,IL1B secr inh,DT40 TDP1 no CPT,DT40 TDP1 CPT,HT1080 IDH1KD tx,HT1080-NT tox
Cc1ccc(-c2nn(-c3ccccc3)cc2NC(=O)CCl)cc1,?,-99.7*,2.59µM*,3.26µM*,7.31µM*,5.17µM*
CC(CNCc1cccnc1N1CCOCC1)Cc1ccc2c(c1)OCO2 (stereo not given),65.4%,.,.,.,.,.
Cc1nc(SCC(=O)N2CCNC2=O)c2ccccc2n1,-3.9%,-95.6*,?,?,?,?
CN(Cc1ccc(OCC(O)CN2CCCCC2)cc1)Cc1ccnc2ccccc12 (stereo not given),1.5%,-14.6,4.61µM*,9.2µM*,-11.9%,-13.7%
CSc1ccc(CN2CCC(N3CCC(C(=O)NC4CC4)CC3)CC2)cc1,-1.3%,-28.2,8.2µM*,20.6µM*,-23.9%,-5.0%
CC(C)(C)Cc1c(-c2cccc(Cl)c2)nc2ccc(Cl)cn12,?,-20.4,?,?,2.8%,12.8%
CCNC(=O)c1ccccc1SCc1ccccc1,0.7%,0.1,-5.8%,-19.1%,11.7%,-2.8%
COC(=O)c1c(-c2ccc3ccccc3c2)csc1NC(=O)Cc1ccc(OC)c(OC)c1,?,?,13µM*,-74.3%,-6.2%[9.24 µM],-26.8%
COC(=O)c1cccc(NC(=O)C2CCCN(S(=O)(=O)Cc3ccccc3Cl)C2)c1C (stereo not given),-4.4%,.,.,.,.,.
Clc1ccccc1-c1nnc2sc(-c3ccc4c(c3)OCO4)nn12,?,-12.6,?,16.4µM*,?,?
CCOc1ccc2[nH]c(=O)c(CN(Cc3nnnn3Cc3ccco3)C3CCCCC3)cc2c1,?,-19.9,11.6µM*,?,-8.8%,-6.3%
Cc1ccc(C)c(N2CCN(c3ncnc4c3cnn4-c3ccccc3)CC2)c1,10.7%,18.8,?,?,0.8%,0.0%
Cc1ccc(C(=O)NCC(c2ccc3c(c2)OCO3)N2CCN(C)CC2)cc1C (stereo not given),?,.,-29.5%,-4.4%,.,.
COc1ccccc1NC(=S)N(CCN(C)C)C(C)c1ccncc1 (stereo not given),0.7%,-0.4,-1.5%,-8.5%,6.9%,?
Cc1ccc(NC(=O)[C@H](C)NC(N)=O)cc1Cl,-1.9%,.,.,.,.,.
CC(C)NC(=O)N1CCC2(CC1)CCN(C(=O)c1cc(C(F)(F)F)cc(C(F)(F)F)c1)CC2,?,.,?,-26.7%,.,.
CN(C)CC(O)c1cc2n(n1)CCCN(C(=O)c1cccc(N(C)C)c1)C2 (stereo not given),9.7%,.,.,.,.,.
CN(C)C(CNCc1cccc(C#N)c1)c1ccccc1 (stereo not given),6.7%,.,.,.,.,.
Oc1ccccc1-c1cnc2cccnn12,-15.6%,27.7,?,16.4µM*,0.8%,7.2%
COc1ccc(C(=O)c2oc3ccccc3c2NC(=O)COc2c(C)cc(C)cc2C)cc1,-13.5%,.,-7.1%,-22.2%,.,.
CCc1nnc(SCC(=O)Nc2ccccc2OC)c2cc3sccc3n12,-7.2%,.,.,.,.,.
O=S(=O)(NCc1ccc(N2CCOCC2)nc1)c1cc(Br)ccc1Br,0.8%,.,.,.,.,.
CC(C)Cc1nc2nccc(-c3cccs3)n2n1,24.0%,.,.,.,.,.
COCCNc1nc(Nc2ccc(C)cc2C)c2sccc2n1,2.9%,18.2,1.46µM*,1.84µM*,?,?
CC(=O)c1cccc(NC(=O)Cn2c(N3CCCCC3)nc(C)c(C)c2=O)c1,11.8%,.,.,.,.,.
SMILES,12-LOX inh,IL1B secr inh,DT40 TDP1 no CPT,DT40 TDP1 CPT,HT1080 IDH1KD tx,HT1080-NT tox
Cc1cc(OCCCN2CCC(C(O)(c3ccccc3)c3ccccc3)CC2)ccc1Br,?,-75.3*,5.8µM*,5.8µM*,?,16.4µM*
CCc1cc(C(=O)N2CCCC(N3CCN(c4cccc(C(F)(F)F)c4)CC3)C2)n(C)n1 (stereo not given),0.1%,-13.4,11.6µM*,11.6µM*,-10.2%,-8.6%
Cc1cccc(C(=O)N[C@H](C(=O)Nc2ccc(C)c(S(=O)(=O)N3CCOCC3)c2)C(C)C)c1,?,-15.8,?,?,-5.9%,-0.5%
CCCCCc1c(C)nc(Nc2nc(C)c3ccc(CC)cc3n2)[nH]c1=O,11.6%,.,.,.,.,.
O=C(NCC1CC1)C1CN(c2cccc(Cl)c2)C(=O)N1 (stereo not given),6.2%[176 µM],.,.,.,.,.
Oc1ccc(NCc2cccc(OCc3ccc(F)cc3)c2)cc1,182.5%,28.9,18.4µM*,23.1µM*,-19.7%,?
Cc1ccccc1CN1CCCN(CC(=O)Nc2ccc(F)cc2)S1(=O)=O,-13.8%,.,?,?,.,.
CCOC(=O)N1CCN(C(=O)c2cc3ccccc3[nH]2)CC1,-2.0%,.,.,.,.,.
Cc1cccc(Cn2c(CN3CCC(C(=O)NC(C)C)CC3)cc3ccccc32)c1,?,.,23.1µM*,?,.,.
COc1cc2c(cc1OC)C(COc1ccc3c(C)cc(=O)oc3c1)N(C(=O)c1cccc(C)c1)CC2 (stereo not given),?,.,6.51µM*,?,.,.
O=C(NCCc1ccccc1)C1CCC(CNS(=O)(=O)c2cccc3cccnc23)CC1 (stereo not given),-0.4%,-14.6,23.1µM*,16.4µM*,-10.7%,-4.2%
CCOCCCNC(=O)/C(C#N)=C/c1ccc(Cl)c([N+](=O)[O-])c1,?,-28.6,7.31µM*,2.59µM*,32.6µM*,23.1µM*
CSc1ccc(CCNC(=O)c2cc3n(n2)CCCN(Cc2ccc(C)cc2)C3=O)cc1,4.2%,.,?,5.8µM*,.,.
CCCCC(=O)NC(c1ccccc1)c1ccc2cccnc2c1O (stereo not given),-5.5%,137.2,0.731µM*,0.581µM*,?,?
COc1ccccc1CNC(=S)Nc1ccc(F)cc1,15.0%,10.3,5.17µM*,2.6%,5.7%,6.9%
Cc1nc(SCC(=O)NCC2CCCO2)c2c3c(sc2n1)CCCC3 (stereo not given),33.0%,-1.3,?,?,-1.3%,-2.8%
COc1ccc(CCNC(=O)C2CCN(S(=O)(=O)c3cccc4nsnc34)CC2)cc1OC,0.0%,7.7,?,-26.0%,-20.8%,-6.5%
CC(=O)Nc1cc(-c2ccccc2)cn2c(-c3ccc(F)c(Cl)c3)cnc12,?,-11.6,?,23.1µM*,?,-0.9%
COc1ccc(C(=O)CC(=O)C(=O)Nc2ccc(Cl)cc2)cc1,9.9%,2.6,20.6µM*,?,?,-1.6%

# Source: PubChem BioAssay (National Center for Advancing Translational Sciences (NCATS))
